# Among all 5,500 compounds or so, about 2,000 (36%) were called active. Roughly 18% stayed inconclusive and do not appear here. The list shows a part of the results. A number with no mark means an inactive call. No stated cut-off is given here; in the data, active means normalized growth mostly below about 0.91 (no sharp cut-off); inconclusive means no clear call, values can overlap the other calls; inactive means mostly above about 0.92.
# Assay: chemical genetic growth profiling, strain panel (AID 1159580);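 further: tested at 20 µM; growth read once vehicle control cultures reached saturation at 30 °C; 1 = growth at the plate median or of vehicle wells; lower values mean less growth of the strain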
# Conditions: growth OD
smiles,measurement,setting,value
COC(=O)c1c(C)c2c(c(C)c1OC)OC(=O)c1c(C)c(Cl)c(OC)c(Cl)c1O2,normalized growth,"S. cerevisiae deletion strains, locus YBR021W, strain FUR4, hits give low values",0.99
same,normalized growth,"S. cerevisiae deletion strains, locus YBR229C, strain ROT2, hits give low values",1.01
same,normalized growth,"S. cerevisiae deletion strains, locus YCL029C, strain bik1, hits give low values",1.02
same,normalized growth,"S. cerevisiae deletion strains, locus YDL035C, strain GPR1, hits give low values",1.03
same,normalized growth,"S. cerevisiae deletion strains, locus YDL074C, strain BRE1, hits give low values",1.04
same,normalized growth,"S. cerevisiae deletion strains, locus YDL101C, strain DUN1, hits give low values",1.02
same,normalized growth,"S. cerevisiae deletion strains, locus YDL134C, strain PPH21, hits give low values",1.01
same,normalized growth,"S. cerevisiae deletion strains, locus YDL185W, strain tfp1, hits give low values",1.01
same,normalized growth,"S. cerevisiae deletion strains, locus YDL192W, strain arf1, hits give low values",1.02
same,normalized growth,"S. cerevisiae deletion strains, locus YDR101C, strain arx1, hits give low values",1
same,normalized growth,"S. cerevisiae deletion strains, locus YDR150W, strain NUM1, hits give low values",1.02
same,normalized growth,"S. cerevisiae deletion strains, locus YDR162C, strain NBP2, hits give low values",1.03
same,normalized growth,"S. cerevisiae deletion strains, locus YDR318W, strain mcm21, hits give low values",1.02
same,normalized growth,"S. cerevisiae deletion strains, locus YDR388W, hits give low values",1.02
same,normalized growth,"S. cerevisiae deletion strains, locus YDR502C, strain sam2, hits give low values",1.03
same,normalized growth,"S. cerevisiae deletion strains, locus YEL061C, strain CIN8, hits give low values",1.01
same,normalized growth,"S. cerevisiae deletion strains, locus YER110C, hits give low values",1.02
same,normalized growth,"S. cerevisiae deletion strains, locus YER155C, strain BEM2, hits give low values",0.998
same,normalized growth,"S. cerevisiae deletion strains, locus YER167W, strain BCK2, hits give low values",1.03
same,normalized growth,"S. cerevisiae deletion strains, locus YGL078C, strain dbp3, hits give low values",1.01
same,normalized growth,"S. cerevisiae deletion strains, locus YGL086W, strain mad1, hits give low values",1.03
same,normalized growth,"S. cerevisiae deletion strains, locus YGL248W, strain PDE1, hits give low values",1.01
same,normalized growth,"S. cerevisiae deletion strains, locus YGR135W, strain pre9, hits give low values",1.03
same,normalized growth,"S. cerevisiae deletion strains, locus YGR229C, strain SMI1, hits give low values",1.06
same,normalized growth,"S. cerevisiae deletion strains, locus YGR252W, strain gcn5, hits give low values",1.01
same,normalized growth,"S. cerevisiae deletion strains, locus YHR030C, strain SLT2, hits give low values",1.02
same,normalized growth,"S. cerevisiae deletion strains, locus YHR079C, strain IRE1 (second series), hits give low values",1.01
same,normalized growth,"S. cerevisiae deletion strains, locus YHR094C, strain hxt1, hits give low values",1.02
same,normalized growth,"S. cerevisiae deletion strains, locus YHR129C, strain ARP1, hits give low values",1.01
same,normalized growth,"S. cerevisiae deletion strains, locus YHR200W, strain rpn10, hits give low values",1.02
same,normalized growth,"S. cerevisiae deletion strains, locus YIL066C, strain RNR3, hits give low values",1.04
same,normalized growth,"S. cerevisiae deletion strains, locus YIL073C, strain SPO22, hits give low values",1.09
same,normalized growth,"S. cerevisiae deletion strains, locus YIL125W, strain kgd1, hits give low values",1.01
same,normalized growth,"S. cerevisiae deletion strains, locus YIR030C, strain dcg1, hits give low values",1.01
same,normalized growth,"S. cerevisiae deletion strains, locus YJL095W, strain BCK1, hits give low values",1.04
same,normalized growth,"S. cerevisiae deletion strains, locus YJL134W, strain LCB3, hits give low values",1.01
same,normalized growth,"S. cerevisiae deletion strains, locus YJL168C, strain set2, hits give low values",1.02
same,normalized growth,"S. cerevisiae deletion strains, locus YJL187C, strain SWE1 (second series), hits give low values",1.03
same,normalized growth,"S. cerevisiae deletion strains, locus YJR043C, strain POL32, hits give low values",1.03
same,normalized growth,"S. cerevisiae deletion strains, locus YKL009W, strain mrt4, hits give low values",1.37 [resistant] (active)
same,normalized growth,"S. cerevisiae deletion strains, locus YKL068W, hits give low values",1.04
same,normalized growth,"S. cerevisiae deletion strains, locus YKL085W, strain MDH1 (second series), hits give low values",1.23 [resistant] (active)
same,normalized growth,"S. cerevisiae deletion strains, locus YKL085W, strain MDH1, hits give low values",1.23 [resistant] (active)
same,normalized growth,"S. cerevisiae deletion strains, locus YKR001C, strain vps1, hits give low values",1.01
same,normalized growth,"S. cerevisiae deletion strains, locus YLR039C, strain RIC1, hits give low values",1.06
same,normalized growth,"S. cerevisiae deletion strains, locus YLR058C, strain SHM2, hits give low values",1.02
same,normalized growth,"S. cerevisiae deletion strains, locus YLR102C, strain apc9, hits give low values",1.01
same,normalized growth,"S. cerevisiae deletion strains, locus YLR262C, strain YPT6, hits give low values",1.07
same,normalized growth,"S. cerevisiae deletion strains, locus YLR268W, strain sec22, hits give low values",1.02
same,normalized growth,"S. cerevisiae deletion strains, locus YLR330W, strain CHS5, hits give low values",1.02
same,normalized growth,"S. cerevisiae deletion strains, locus YLR342W, strain FKS1 (second series), hits give low values",1.05
same,normalized growth,"S. cerevisiae deletion strains, locus YLR371W, strain rom2, hits give low values",1.01
same,normalized growth,"S. cerevisiae deletion strains, locus YLR418C, strain cdc73, hits give low values",1.03
same,normalized growth,"S. cerevisiae deletion strains, locus YML016C, strain PPZ1, hits give low values",1.01
same,normalized growth,"S. cerevisiae deletion strains, locus YML032C, strain rad52, hits give low values",1.01
same,normalized growth,"S. cerevisiae deletion strains, locus YML124C, strain tub3, hits give low values",1.04
same,normalized growth,"S. cerevisiae deletion strains, locus YMR078C, strain ctf18, hits give low values",1.01
same,normalized growth,"S. cerevisiae deletion strains, locus YMR223W, strain ubp8, hits give low values",1.02
same,normalized growth,"S. cerevisiae deletion strains, locus YMR307W, strain GAS1, hits give low values",1.04
same,normalized growth,"S. cerevisiae deletion strains, locus YNL067W, strain RPL9B, hits give low values",1.02
same,normalized growth,"S. cerevisiae deletion strains, locus YNL128W, strain TEP1, hits give low values",1.04
same,normalized growth,"S. cerevisiae deletion strains, locus YNL233W, strain BNI4, hits give low values",1.02
same,normalized growth,"S. cerevisiae deletion strains, locus YNL250W, strain rad50, hits give low values",1.04
same,normalized growth,"S. cerevisiae deletion strains, locus YNL271C, strain bni1, hits give low values",1.02
same,normalized growth,"S. cerevisiae deletion strains, locus YNL298W, strain CLA4, hits give low values",1.02
same,normalized growth,"S. cerevisiae deletion strains, locus YNL307C, strain MCK1, hits give low values",1.01
same,normalized growth,"S. cerevisiae deletion strains, locus YNL322C, strain KRE1, hits give low values",1.02
same,normalized growth,"S. cerevisiae deletion strains, locus YNR052C, strain pop2, hits give low values",1.02
same,normalized growth,"S. cerevisiae deletion strains, locus YOL012C, strain htz1",0.795
same,normalized growth,"S. cerevisiae deletion strains, locus YOL147C, strain pex11, hits give low values",1.01
same,normalized growth,"S. cerevisiae deletion strains, locus YOR061W, strain CKA2, hits give low values",1.01
same,normalized growth,"S. cerevisiae deletion strains, locus YOR069W, strain VPS5, hits give low values",1.01
same,normalized growth,"S. cerevisiae deletion strains, locus YOR136W, strain idh2, hits give low values",1.02
same,normalized growth,"S. cerevisiae deletion strains, locus YOR144C, strain elg1, hits give low values",1.01
same,normalized growth,"S. cerevisiae deletion strains, locus YOR184W, strain ser1, hits give low values",1.02
same,normalized growth,"S. cerevisiae deletion strains, locus YOR316C, strain cot1, hits give low values",1.02
same,normalized growth,"S. cerevisiae deletion strains, locus YPL055C, strain LGE1, hits give low values",1.04
same,normalized growth,"S. cerevisiae deletion strains, locus YPR119W, strain clb2, hits give low values",1.01
same,normalized growth,"S. cerevisiae deletion strains, locus YPR141C, strain kar3, hits give low values",1.02
same,normalized growth,"S. cerevisiae deletion strains, locus YPR163C, strain tif3, hits give low values",1.01
same,normalized growth,"S. cerevisiae deletion strains, locus YPR167C, strain met16, hits give low values",1.02
same,normalized growth,"S. cerevisiae deletion strains, strain wtn01, hits give low values",1.01
same,normalized growth,"S. cerevisiae strains, strain wild type, hits give low values",1.02
